In PubChem BioAssay (Tox21):
Records with an inconclusive call do not appear. Entries that show only a call come without a potency. The source made the active and inactive calls. Unless noted, calls follow the shape of the dose curve; as a rule, active = well fitted curve in the direction sought with a large enough effect in the repeat runs; inconclusive = weak or mixed curves; inactive = no such curve, though single readings can be large; an effect the other way counts as inactive or inconclusive.

Key:
[1] = qHTS assay to identify small molecule agonists of the androgen receptor (AR) signaling pathway in the presence of an antagonist - cell viability counter screen (AID 1259379); also: nearly all actives have a fitted effect of over 25% in size; also: potency is read from the fitted curve at half-maximal effect
Outline: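 Seed MDA-kb2 at 3,000 cells/well; incubate 5 hr, 37C, 0% CO2. Add nilutamide to 3.0uM final, then pin compounds at 15 concentrations. Incubate 16 hr. Add CellTiter-Fluor at 15 hr, read fluorescence after 1 hr.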

[2] = molecular target: Estrogen receptor (Homo sapiens) (UniProt P03372); assay: qHTS assay to identify small molecule agonists of the estrogen receptor alpha (ER-alpha) signaling pathway in the presence of an antagonist (AID 1259383; calls by dose curve; also: nearly all actives have a fitted effect of over 15% in size; also: potency is read from the fitted curve at half-maximal effect; as to activation: top concentration of the series differs between compounds)
Sequence of Estrogen receptor (Homo sapiens) (P03372 whole entry, looked up): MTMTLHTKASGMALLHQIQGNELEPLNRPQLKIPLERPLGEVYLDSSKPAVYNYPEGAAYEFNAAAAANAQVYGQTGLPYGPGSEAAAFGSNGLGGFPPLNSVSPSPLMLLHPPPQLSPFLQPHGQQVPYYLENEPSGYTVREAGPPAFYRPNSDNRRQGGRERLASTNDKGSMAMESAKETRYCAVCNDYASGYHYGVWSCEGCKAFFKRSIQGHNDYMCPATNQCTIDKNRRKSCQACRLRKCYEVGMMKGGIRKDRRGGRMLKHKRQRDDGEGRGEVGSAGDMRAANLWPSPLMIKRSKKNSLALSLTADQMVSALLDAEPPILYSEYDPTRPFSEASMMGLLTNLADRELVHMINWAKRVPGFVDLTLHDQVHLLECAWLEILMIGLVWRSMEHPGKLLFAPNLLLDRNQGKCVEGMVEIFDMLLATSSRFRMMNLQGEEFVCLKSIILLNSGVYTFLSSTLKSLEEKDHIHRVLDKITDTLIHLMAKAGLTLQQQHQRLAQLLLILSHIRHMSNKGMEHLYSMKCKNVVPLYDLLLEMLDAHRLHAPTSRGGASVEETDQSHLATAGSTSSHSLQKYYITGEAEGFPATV
Outline: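 Stably transfected VM7Luc4E2 reporter cells, kept 5 days in charcoal-stripped serum, received ICI-182,780 at 10.0nM final before compound addition. Following 22hr incubation at 37C and 5% CO2, luciferase signal was read by luminescence.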

[3] = qHTS assay to identify small molecule agonists or antagonists of the thyroid stimulating hormone receptor (TSHR) signaling pathway - wild type cell line counter screen (AID 1259384; calls by dose curve)
Outline: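 Wild-type HEK293 cells were plated 18 h at 37 C/5% CO2, pin-dosed with compound plus Ro20-1724 medium, held 30 min at room temperature, then given cAMP-d2 and anti-cAMP-cryptate; fluorescence was read after 1 h. Fifteen concentrations, triplicate.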

[4] = molecular target: Thyrotropin receptor (Homo sapiens) (UniProt P16473); assay: qHTS assay to identify small molecule antagonists of the thyroid stimulating hormone receptor (TSHR) signaling pathway (AID 1259385; calls by dose curve; also: nearly all actives have a fitted effect of over 20% in size; also: potency is read from the fitted curve at half-maximal effect)
Sequence of Thyrotropin receptor (Homo sapiens) (P16473 whole entry, looked up): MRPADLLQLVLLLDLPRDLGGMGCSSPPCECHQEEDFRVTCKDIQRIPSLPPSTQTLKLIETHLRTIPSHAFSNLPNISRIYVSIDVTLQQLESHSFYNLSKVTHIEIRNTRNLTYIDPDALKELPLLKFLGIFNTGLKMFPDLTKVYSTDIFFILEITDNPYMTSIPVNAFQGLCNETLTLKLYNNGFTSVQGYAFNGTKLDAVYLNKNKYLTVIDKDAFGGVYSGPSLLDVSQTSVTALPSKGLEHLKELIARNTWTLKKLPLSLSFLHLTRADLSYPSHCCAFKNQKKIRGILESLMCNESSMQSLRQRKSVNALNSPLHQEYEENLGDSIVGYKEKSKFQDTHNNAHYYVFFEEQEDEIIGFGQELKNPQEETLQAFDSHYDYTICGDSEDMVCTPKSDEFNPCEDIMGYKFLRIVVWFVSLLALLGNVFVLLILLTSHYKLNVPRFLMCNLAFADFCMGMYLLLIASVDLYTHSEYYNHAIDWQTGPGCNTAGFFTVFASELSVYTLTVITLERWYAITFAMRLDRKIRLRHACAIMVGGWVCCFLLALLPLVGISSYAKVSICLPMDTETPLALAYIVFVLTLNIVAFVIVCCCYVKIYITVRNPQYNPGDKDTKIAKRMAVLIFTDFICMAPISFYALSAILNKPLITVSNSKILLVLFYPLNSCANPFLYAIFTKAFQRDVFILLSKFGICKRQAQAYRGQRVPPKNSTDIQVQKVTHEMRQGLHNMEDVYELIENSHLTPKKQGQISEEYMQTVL
Outline: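 TSHR-HEK293 cells were plated and held 18 h at 37C/5% CO2, then given compound plus Ro20-1724 and stimulated with TSH at 1.5 ng/mL final. After 30 min at room temperature, cAMP was detected with cAMP-d2/anti-cAMP-cryptate (1 h) by fluorescence.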

[5] = qHTS assay to identify small molecule agonists of the estrogen receptor alpha (ER-alpha) signaling pathway in the presence of an antagonist - cell viability counter screen (AID 1259386);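 also: cells exposed to compounds for 22 h at 37 °C before the viability read; nearly all actives have a fitted effect of over 30% in size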; also: potency is read from the fitted curve at half-maximal effect
Outline: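 Viability counter screen using VM7Luc4E2 (full-length ER-alpha, four ERE-luciferase). The cells were treated with compounds alongside ICI-182,780 10.0nM for 22hr, and live-cell protease fluorescence was quantified with CellTiter-Fluor.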

[6] = qHTS assay to identify small molecule antagonists of the progesterone receptor (PR) signaling pathway - cell viability counter screen (AID 1346798); also: nearly all actives have a fitted effect of over 50% in size; also: potency is read from the fitted curve at half-maximal effect
Outline: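 PR-UAS-bla HEK293T cells, 3,000/well in 2% charcoal-stripped FBS medium, dosed with compounds plus R5020 agonist and incubated 16 h at 37C. Viability then measured in the same wells by CellTiter-Glo luminescence after 30 min at RT.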

[7] = qHTS assay to identify small molecule antagonists of the TGF-beta/Smad signaling pathway - cell viability counter screen (AID 1346824); also: nearly all actives have a fitted effect of over 50% in size; also: potency is read from the fitted curve at half-maximal effect
Outline: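 SBE-bla HEK 293T cells were plated overnight at 37 C, then given compounds in DMSO plus TGF-beta1 (added as 0.25 ng/mL solution) for 5 hr. After the bla read, CellTiter-Glo was added to the same wells and luminescence read after 30 min at room temperature.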

[8] = qHTS assay to identify small molecule agonists of the TGF-beta/Smad signaling pathway - cell viability counter screen (AID 1346829); also: nearly all actives have a fitted effect of over 45% in size; also: potency is read from the fitted curve at half-maximal effect
Outline: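 Compound-treated SBE-bla HEK 293T cells (5 hr, 37 C) were assessed for viability with CellTiter-Glo in parallel with the reporter read.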

[9] = molecular target: Thyrotropin-releasing hormone receptor (Homo sapiens) (UniProt P34981); assay: qHTS assay to identify small molecule antagonists of the thyrotropin-releasing hormone receptor (TRHR) signaling pathway (AID 1346877; active = well fitted inhibition curve with a large enough effect in the repeat runs, not every such curve was filed as active; also: series mostly up to about 51 µM)
Sequence of Thyrotropin-releasing hormone receptor (Homo sapiens) (P34981 whole entry, looked up): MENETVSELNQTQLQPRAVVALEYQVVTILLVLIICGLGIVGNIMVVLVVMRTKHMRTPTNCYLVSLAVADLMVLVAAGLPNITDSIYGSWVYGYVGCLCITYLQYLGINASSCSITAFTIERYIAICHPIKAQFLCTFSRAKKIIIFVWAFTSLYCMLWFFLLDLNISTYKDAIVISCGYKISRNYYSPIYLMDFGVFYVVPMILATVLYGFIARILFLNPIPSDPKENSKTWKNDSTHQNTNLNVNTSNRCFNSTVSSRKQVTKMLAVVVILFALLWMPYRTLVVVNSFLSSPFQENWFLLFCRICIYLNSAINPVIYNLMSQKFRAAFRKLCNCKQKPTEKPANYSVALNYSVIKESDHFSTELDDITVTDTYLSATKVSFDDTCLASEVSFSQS
Outline: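 Following an 18 h incubation at 37 °C and a 2 h calcium dye load, TRHR-HEK293 cells were exposed to compound (5 min, room temperature) and challenged with TRH, 1 nM final.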

[10] = molecular target: Thyrotropin-releasing hormone receptor (Homo sapiens) (UniProt P34981); assay: qHTS assay to identify small molecule agonists of the thyrotropin-releasing hormone receptor (TRHR) signaling pathway (AID 1346891; calls by dose curve; also: series mostly up to about 58 µM)
Outline: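 HEK293 cells expressing TRHR plated 18 h at 37 C/5% CO2, calcium dye-loaded 2 h at 37 C, then compound added (agonist mode); kinetic calcium fluorescence read 3 min at 1 s intervals; 15 concentrations in triplicate.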

[11] = Human pregnane X receptor (PXR) small molecule agonists, qHTS cell viability counter screen (AID 1346977); also: nearly all actives have a fitted effect of over 50% in size; also: potency is read from the fitted curve at half-maximal effect
Outline: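 PXR-Luc HepG2 cells (2,000/well, 5% charcoal-stripped FBS) preincubated 5 hr, then exposed to compounds 24 hr at 37 C. Viability read in the same wells by CellTiter-Fluor fluorescence, reagent added at 23 hr, 1 hr incubation.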

[12] = molecular target: Progesterone receptor (Homo sapiens) (UniProt P06401); assay: qHTS assay to identify small molecule antagonists of the progesterone receptor (PR) signaling pathway (AID 1346795; active = well fitted inhibition curve with a large enough effect in the signal ratio in the repeat runs, not every such curve was filed as active; the % refers to the signal ratio; also: potency is read from the fitted curve at half-maximal effect)
Sequence of Progesterone receptor (Homo sapiens) (P06401 whole entry, looked up): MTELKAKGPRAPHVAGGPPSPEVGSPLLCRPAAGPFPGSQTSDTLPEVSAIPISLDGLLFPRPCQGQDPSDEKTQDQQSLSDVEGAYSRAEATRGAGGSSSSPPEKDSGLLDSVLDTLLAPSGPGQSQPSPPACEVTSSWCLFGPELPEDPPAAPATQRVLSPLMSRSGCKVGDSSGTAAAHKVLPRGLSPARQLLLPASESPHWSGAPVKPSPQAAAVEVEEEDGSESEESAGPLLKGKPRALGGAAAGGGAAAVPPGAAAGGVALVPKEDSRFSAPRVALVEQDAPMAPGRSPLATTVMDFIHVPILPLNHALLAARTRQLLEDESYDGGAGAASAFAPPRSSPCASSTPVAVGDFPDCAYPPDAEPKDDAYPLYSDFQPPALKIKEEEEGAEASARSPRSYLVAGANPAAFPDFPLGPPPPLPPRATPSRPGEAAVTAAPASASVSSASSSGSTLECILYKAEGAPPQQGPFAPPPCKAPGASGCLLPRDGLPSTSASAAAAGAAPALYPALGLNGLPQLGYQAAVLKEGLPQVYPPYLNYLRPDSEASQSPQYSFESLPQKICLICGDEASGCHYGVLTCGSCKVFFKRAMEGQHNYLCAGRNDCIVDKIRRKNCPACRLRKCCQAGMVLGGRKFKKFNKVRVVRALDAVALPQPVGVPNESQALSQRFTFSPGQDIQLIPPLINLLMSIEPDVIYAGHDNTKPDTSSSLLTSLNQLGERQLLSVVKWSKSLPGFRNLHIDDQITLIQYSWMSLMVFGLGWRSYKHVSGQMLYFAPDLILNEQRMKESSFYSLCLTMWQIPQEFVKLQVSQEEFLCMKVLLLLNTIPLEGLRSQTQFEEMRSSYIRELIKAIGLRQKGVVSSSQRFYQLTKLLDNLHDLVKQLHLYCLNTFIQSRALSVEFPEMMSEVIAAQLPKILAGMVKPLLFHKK
Outline: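 PR-UAS-bla HEK293T cells with beta-lactamase reporter under UAS control, in 2% charcoal-stripped FBS, treated with compounds plus 1 nM promegestone (R5020, final) for 16 hr at 37C. Read-out: FRET beta-lactamase substrate fluorescence after 2 hr at room temperature.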

[13] = qHTS assay to identify small molecule antagonists of the estrogen receptor beta (ER-beta) signaling pathway - cell viability counter screen (AID 1259382); also: nearly all actives have a fitted effect of over 55% in size; also: potency is read from the fitted curve at half-maximal effect
Outline: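 In this multiplexed counter screen, cells were seeded at 2,000 per well in medium with 2% charcoal-stripped FBS and incubated 6 hr before compound and 1nM final E2 were added. Sixteen hours later, ATP-based luminescence reported viability.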

[14] = molecular target: Progesterone receptor (Homo sapiens) (UniProt P06401); assay: qHTS assay to identify small molecule agonists of the progesterone receptor (PR) signaling pathway (AID 1346784; calls by dose curve; also: nearly all actives have a fitted effect of over 30% in size)
Outline: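 PR-UAS-bla HEK 293T cells (beta-lactamase reporter under UAS) in 2% charcoal-stripped FBS, dosed with 23 nL compound after 6 hr, incubated 16hr at 37C. LiveBLAzer B/G FRET substrate added, fluorescence read after 2 hours.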

[15] = qHTS assay to identify small molecule agonists of the progesterone receptor (PR) signaling pathway - cell viability counter screen (AID 1346799; calls by dose curve; also: nearly all actives have a fitted effect of over 45% in size; also: potency is read from the fitted curve at half-maximal effect)
Outline: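 Counter screen in the PR-UAS-bla HEK293T wells (2% charcoal-stripped FBS, 16 h compound exposure at 37 C) after the bla read. CellTiter-Glo added, 30 min at room temperature, luminescence read as cell viability.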

[16] = qHTS assay to identify small molecule agonists of the TGF-beta/Smad signaling pathway (AID 1346859; active = well fitted activation curve with a large enough effect in the signal ratio in the repeat runs, not every such curve was filed as active; the % refers to the signal ratio; also: series mostly up to about 77 µM)
Outline: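 SBE-bla HEK293T cells plated overnight, then compound exposure for 5 h at 37 C. Beta-lactamase reporter read with LiveBLAzer B/G FRET substrate after 2 h at room temperature, fluorescence at 405 nm excitation, 460/530 nm emission.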

[17] = qHTS assay to identify small molecule agonists of the estrogen receptor beta (ER-beta) signaling pathway - cell viability counter screen (AID 1259380); also: nearly all actives have a fitted effect of over 30% in size; also: potency is read from the fitted curve at half-maximal effect
Outline: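 CellTiter-Glo read, 30 min RT, same wells as bla assay; cells ER-beta-UAS-bla HEK293T; 16 hr compound, 37C; medium 2% charcoal-stripped FBS.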

[18] = molecular target: Androgen receptor (Homo sapiens) (UniProt P10275); assay: qHTS assay to identify small molecule agonists of the androgen receptor (AR) signaling pathway in the presence of an antagonist (AID 1259381; calls by dose curve; also: nearly all actives have a fitted effect of over 15% in size)
Sequence of Androgen receptor (Homo sapiens) (P10275 whole entry, looked up): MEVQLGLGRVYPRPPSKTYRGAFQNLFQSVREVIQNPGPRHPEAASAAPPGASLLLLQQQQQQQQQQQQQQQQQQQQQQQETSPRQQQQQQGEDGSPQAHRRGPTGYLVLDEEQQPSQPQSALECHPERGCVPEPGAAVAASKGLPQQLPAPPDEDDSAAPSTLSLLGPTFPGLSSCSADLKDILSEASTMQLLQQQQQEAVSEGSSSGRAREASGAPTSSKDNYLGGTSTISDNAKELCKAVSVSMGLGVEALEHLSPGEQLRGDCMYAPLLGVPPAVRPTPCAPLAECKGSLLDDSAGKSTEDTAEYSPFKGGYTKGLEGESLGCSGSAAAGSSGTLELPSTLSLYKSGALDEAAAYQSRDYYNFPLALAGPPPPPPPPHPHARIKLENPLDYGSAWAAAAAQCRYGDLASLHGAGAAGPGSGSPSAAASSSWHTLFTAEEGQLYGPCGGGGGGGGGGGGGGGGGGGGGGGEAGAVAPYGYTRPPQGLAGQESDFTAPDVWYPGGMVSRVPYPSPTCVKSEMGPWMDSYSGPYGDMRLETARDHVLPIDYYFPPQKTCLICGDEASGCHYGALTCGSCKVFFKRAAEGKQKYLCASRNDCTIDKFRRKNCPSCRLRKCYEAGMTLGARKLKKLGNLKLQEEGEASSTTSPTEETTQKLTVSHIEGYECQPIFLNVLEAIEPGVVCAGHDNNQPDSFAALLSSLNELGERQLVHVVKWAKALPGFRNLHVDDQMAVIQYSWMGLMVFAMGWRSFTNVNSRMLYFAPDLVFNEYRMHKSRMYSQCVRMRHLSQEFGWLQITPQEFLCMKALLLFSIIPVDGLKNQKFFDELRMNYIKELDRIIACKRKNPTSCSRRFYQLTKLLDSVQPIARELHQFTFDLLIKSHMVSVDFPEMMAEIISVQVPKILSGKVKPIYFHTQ
Outline: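 Test compounds at 15 concentrations were incubated for 16hr with MDA-kb2 reporter cells in presence of 3.0uM nilutamide (final). Signal: ONE-Glo luciferase luminescence.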

| SMILES | Potency [1] | Potency [2] | outcome [3] | Potency [4] | Potency [5] | Potency [6] | Potency [7] | Potency [8] | Potency [9] | Potency [10] | Potency [11] | Potency [12] | Potency [13] | Potency [14] | Potency [15] | outcome [16] | Potency [17] | Potency [18] |
| --- | --- | --- | --- | --- | --- | --- | --- | --- | --- | --- | --- | --- | --- | --- | --- | --- | --- | --- |
| O=[N+]([O-])c1cc(C(F)(F)F)c(Cl)c([N+](=O)[O-])c1Cl | 27.3 µM (active) | inactive | inactive | 61.1 µM (active) | 54.5 µM (active) | 54.5 µM (active) | 49 µM (active) | 49 µM (active) | inactive | inactive | 27.3 µM (active) |  |  |  |  |  |  |  |
| O=C(O)c1cc[c]([Hg][Cl])cc1 | inactive | inactive | inactive | inactive | inactive |  | inactive | inactive | inactive | inactive | 68.6 µM (active) | 15.4 µM (active) |  |  |  |  |  |  |
| CCS(=O)(=O)c1cccnc1S(=O)(=O)NC(=O)Nc1nc(OC)cc(OC)n1 | inactive |  | inactive | inactive | inactive | inactive | inactive | inactive | inactive | inactive | inactive | inactive | inactive | inactive | inactive | inactive |  |  |
| Cc1cc(C(C)(C)c2cc(C)c(O)c(C)c2)cc(C)c1O |  |  | inactive | inactive | inactive | 41.8 µM (active) | inactive |  |  | inactive |  |  | 26.4 µM (active) |  | 59.1 µM (active) |  | 52.7 µM (active) | inactive |
| CC(=O)/C=C/c1ccc2c(c1)OCO2 |  |  |  | inactive | inactive |  | inactive | inactive |  |  |  |  | inactive | inactive |  | inactive | inactive | inactive |
| Nc1c(Oc2ccccc2)cc(O)c2c1C(=O)c1ccccc1C2=O |  | 1.88 µM (active) |  |  | 26.6 µM (active) | inactive | inactive | inactive | inactive | inactive |  |  | inactive | inactive | inactive | inactive | inactive | inactive |
